Test results: PubChem BioAssay (NCI)
This is part of a sample that, as a whole, favours compounds with a hit. Of some 79,000 tested, about 15% had one in any assay. Values without a mark were called inactive. Calls of active or inactive are those of the source. Rule as the data show it: active = growth inhibition above about 70%; inactive = the rest.

Key:
[1] = NCI Yeast Anticancer Drug Screen. Data for the rad50 strain (AID 155);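 also: 0% = growth of vehicle-only cultures of the same strain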; settings: S. cerevisiae rad50 strain growth inhibition, stronger effect = higher value
Summary of the method: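 Cells are treated with compound, grown, and their growth is then scored against vehicle-only cultures of the same repair-deficient yeast strain.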

[2] = NCI Yeast Anticancer Drug Screen. Data for the mec2-1 strain (AID 157); settings: S. cerevisiae mec2-1 strain, stronger effect = higher value
Summary of the method: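 mec2-1 yeast strain, carrying an alteration in DNA damage repair or cell cycle control, was exposed to compounds; growth inhibition was measured relative to vehicle-treated controls.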

[3] = NCI Yeast Anticancer Drug Screen. Data for the sgs1 mgt1 strain (AID 161);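 also: 0% = growth of cultures given vehicle only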; settings: S. cerevisiae sgs1 mgt1 strain, stronger effect = higher value
Summary of the method: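 Growth of a repair-deficient yeast mutant was monitored after compound treatment and expressed as inhibition relative to vehicle-treated cultures.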

[4] = NCI Yeast Anticancer Drug Screen. Data for the cln2 rad14 strain (AID 165);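 also: 0% = growth equal to vehicle treated cultures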; settings: S. cerevisiae cln2 rad14 strain, stronger effect = higher value
Summary of the method: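 Yeast carrying cln2 and rad14 alterations (cell cycle control and DNA damage repair) were exposed to compounds. Growth inhibition was measured against vehicle-treated controls.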

[5] = NCI Yeast Anticancer Drug Screen. Data for the bub3 strain (AID 167); settings: S. cerevisiae bub3 mutant strain, stronger effect = higher value
Summary of the method: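 Part of a panel of yeast mutants defective in DNA damage repair or cell cycle regulation. Each strain is grown with compound, and inhibition is calculated relative to solvent-treated cultures.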

[6] = NCI Yeast Anticancer Drug Screen. Data for the mlh1 rad18 strain (AID 175); settings: S. cerevisiae mlh1 rad18 strain growth inhibition, stronger effect = higher value
Summary of the method: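 Growth inhibition of the yeast strain was measured after compound exposure and expressed relative to vehicle-treated controls. The strain carries defined defects in DNA damage repair.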

[7] = at 5.0 µM (retest, dose inferred, filed as 0.5)
[8] = at 50.0 µM (retest, dose inferred, filed as 5.0)

Question: For `Cc1c(Cl)ccc(O)c1[N+](=O)[O-]`, which growth inhibition [1, 7] is on record?
Answer: 2%

Question: And the growth inhibition [1, 8]?
Answer: 87% (active)

Question: And the growth inhibition ([1]; at 50.0 µM)?
Answer: 91.6% (active)

Question: And the growth inhibition [2, 7]?
Answer: 2%

Question: What about the growth inhibition [2, 8] of the same compound?
Answer: 86% (active)

Question: What about the growth inhibition ([2]; at 50.0 µM) of the same compound?
Answer: 91.7% (active)

Question: What about the growth inhibition [3, 7] of the same compound?
Answer: 3%

Question: What about the growth inhibition [3, 8] of the same compound?
Answer: 82% (active)

Question: What about the growth inhibition ([3]; at 50.0 µM) of the same compound?
Answer: 96.1% (active)

Question: What about the growth inhibition [4, 7] of the same compound?
Answer: 2%

Question: What about the growth inhibition [4, 8] of the same compound?
Answer: 75% (active)

Question: What about the growth inhibition ([4]; at 50.0 µM) of the same compound?
Answer: 84.8% (active)

Question: And the growth inhibition [5, 7]?
Answer: 5%

Question: What about the growth inhibition [5, 8] of the same compound?
Answer: 93% (active)

Question: What about the growth inhibition ([5]; at 50.0 µM) of the same compound?
Answer: 88.8% (active)

Question: What about the growth inhibition [6, 7] of the same compound?
Answer: -1%

Question: And the growth inhibition [6, 8]?
Answer: 97% (active)

Question: And the growth inhibition ([6]; at 50.0 µM)?
Answer: 94% (active)

Question: What does the source list for `O=[N+]([O-])c1c(I)ccc2ccccc12`?
Answer: growth inhibition [1, 7]: -24%; growth inhibition [1, 8]: 90% (active); growth inhibition ([1]; at 50.0 µM): 41.9%; growth inhibition [2, 7]: 0%; growth inhibition [2, 8]: 89% (active); growth inhibition ([2]; at 50.0 µM): -0.95%; growth inhibition [3, 7]: -6%; growth inhibition [3, 8]: 95% (active); growth inhibition ([3]; at 50.0 µM): 17.6%; growth inhibition [4, 7]: -9%; growth inhibition [4, 8]: 41%; growth inhibition ([4]; at 50.0 µM): 11.5%; growth inhibition [5, 7]: -2%; growth inhibition [5, 8]: 66%; growth inhibition ([5]; at 50.0 µM): 5.25%; growth inhibition [6, 7]: 1%; growth inhibition [6, 8]: 94% (active); growth inhibition ([6]; at 50.0 µM): 36.5%

Question: For `CCNC(=S)N/N=C(\C)c1cccc(C)n1`, which growth inhibition [1, 7] is on record?
Answer: -5%

Question: What about the growth inhibition [1, 8] of the same compound?
Answer: 21%

Question: What about the growth inhibition ([1]; at 50.0 µM) of the same compound?
Answer: 54.6%

Question: And the growth inhibition [2, 7]?
Answer: -37%

Question: What about the growth inhibition [2, 8] of the same compound?
Answer: 34%

Question: And the growth inhibition ([2]; at 50.0 µM)?
Answer: 76.3% (active)

Question: What about the growth inhibition [3, 7] of the same compound?
Answer: -31%

Question: And the growth inhibition [3, 8]?
Answer: 22%

Question: What about the growth inhibition ([3]; at 50.0 µM) of the same compound?
Answer: 54.7%

Question: And the growth inhibition [4, 7]?
Answer: -21%

Question: What about the growth inhibition [4, 8] of the same compound?
Answer: 24%

Question: And the growth inhibition ([4]; at 50.0 µM)?
Answer: 50.9%

Question: What about the growth inhibition [5, 7] of the same compound?
Answer: -20%

Question: What about the growth inhibition [5, 8] of the same compound?
Answer: 27%

Question: And the growth inhibition ([5]; at 50.0 µM)?
Answer: 62%

Question: And the growth inhibition [6, 7]?
Answer: -9%

Question: And the growth inhibition [6, 8]?
Answer: 21%

Question: What about the growth inhibition ([6]; at 50.0 µM) of the same compound?
Answer: 37.2%

Question: For `Cc1[nH]c2ccccc2c1SCc1ccccc1`, which growth inhibition [1, 7] is on record?
Answer: -5%

Question: What about the growth inhibition [1, 8] of the same compound?
Answer: 99% (active)

Question: And the growth inhibition ([1]; at 50.0 µM)?
Answer: 99.2% (active)

Question: What about the growth inhibition [2, 7] of the same compound?
Answer: 2%

Question: And the growth inhibition [2, 8]?
Answer: 100% (active)

Question: And the growth inhibition ([2]; at 50.0 µM)?
Answer: 99.7% (active)

Question: And the growth inhibition [3, 7]?
Answer: 0%

Question: What about the growth inhibition [3, 8] of the same compound?
Answer: 100% (active)

Question: And the growth inhibition ([3]; at 50.0 µM)?
Answer: 99.5% (active)

Question: And the growth inhibition [4, 7]?
Answer: -2%

Question: And the growth inhibition [4, 8]?
Answer: 99% (active)

Question: What about the growth inhibition ([4]; at 50.0 µM) of the same compound?
Answer: 99.3% (active)

Question: What about the growth inhibition [5, 7] of the same compound?
Answer: -6%

Question: What about the growth inhibition [5, 8] of the same compound?
Answer: 99% (active)

Question: And the growth inhibition ([5]; at 50.0 µM)?
Answer: 99.5% (active)

Question: What about the growth inhibition [6, 7] of the same compound?
Answer: -7%

Question: What about the growth inhibition [6, 8] of the same compound?
Answer: 98% (active)

Question: What about the growth inhibition ([6]; at 50.0 µM) of the same compound?
Answer: 99.3% (active)

Question: Which growth inhibition [1, 7] does the source give for `O=C(O)/C(=C/c1ccccc1)c1ccc2ccccc2c1Br` here?
Answer: 11%

Question: What about the growth inhibition [1, 8] of the same compound?
Answer: 99% (active)

Question: And the growth inhibition ([1]; at 50.0 µM)?
Answer: 99.6% (active)

Question: What about the growth inhibition [2, 7] of the same compound?
Answer: 1%

Question: And the growth inhibition [2, 8]?
Answer: 100% (active)

Question: And the growth inhibition ([2]; at 50.0 µM)?
Answer: 99.7% (active)

Question: And the growth inhibition [3, 7]?
Answer: 7%

Question: And the growth inhibition [3, 8]?
Answer: 100% (active)

Question: And the growth inhibition ([3]; at 50.0 µM)?
Answer: 99.7% (active)

Question: What about the growth inhibition [4, 7] of the same compound?
Answer: -18%

Question: And the growth inhibition [4, 8]?
Answer: 99% (active)

Question: What about the growth inhibition ([4]; at 50.0 µM) of the same compound?
Answer: 99.2% (active)

Question: What about the growth inhibition [5, 7] of the same compound?
Answer: -10%

Question: What about the growth inhibition [5, 8] of the same compound?
Answer: 99% (active)

Question: What about the growth inhibition ([5]; at 50.0 µM) of the same compound?
Answer: 99.7% (active)

Question: And the growth inhibition [6, 7]?
Answer: 33%

Question: And the growth inhibition [6, 8]?
Answer: 99% (active)

Question: What about the growth inhibition ([6]; at 50.0 µM) of the same compound?
Answer: 99.7% (active)

Question: What does the source list for `O=C1c2ccccc2C(=O)[C@@]23O[C@@]12C1(Oc2cccc4cccc(c24)O1)[C@@H]1O[C@@H]1[C@@H]3O`?
Answer: growth inhibition [1, 7]: 79% (active); growth inhibition [1, 8]: 98% (active); growth inhibition ([1]; at 50.0 µM): 88.1% (active); growth inhibition [2, 7]: 84% (active); growth inhibition [2, 8]: 99% (active); growth inhibition ([2]; at 50.0 µM): 91% (active); growth inhibition [3, 7]: 62%; growth inhibition [3, 8]: 99% (active); growth inhibition ([3]; at 50.0 µM): 91.2% (active); growth inhibition [4, 7]: 48%; growth inhibition [4, 8]: 98% (active); growth inhibition ([4]; at 50.0 µM): 88.7% (active); growth inhibition [5, 7]: 56%; growth inhibition [5, 8]: 99% (active); growth inhibition ([5]; at 50.0 µM): 89.5% (active); growth inhibition [6, 7]: 85% (active); growth inhibition [6, 8]: 98% (active); growth inhibition ([6]; at 50.0 µM): 84.9% (active)

Question: What does the source list for `CS(=O)(=O)c1ccc(C[N+]23CN4CN(CN(C4)C2)C3)cc1`?
Answer: growth inhibition [1, 7]: -9%; growth inhibition [1, 8]: -2%; growth inhibition ([1]; at 50.0 µM): -8.25%; growth inhibition [2, 7]: 0%; growth inhibition [2, 8]: 13%; growth inhibition ([2]; at 50.0 µM): 14.7%; growth inhibition [3, 7]: -20%; growth inhibition [3, 8]: -5%; growth inhibition ([3]; at 50.0 µM): -0.8%; growth inhibition [4, 7]: -8%; growth inhibition [4, 8]: -4%; growth inhibition ([4]; at 50.0 µM): 43.4%; growth inhibition [5, 7]: -4%; growth inhibition [5, 8]: 6%; growth inhibition ([5]; at 50.0 µM): -4.75%; growth inhibition [6, 7]: -9%; growth inhibition [6, 8]: -4%; growth inhibition ([6]; at 50.0 µM): 1.85%

Question: What does the source list for `CCCCCC(C)(C)N=C=S`?
Answer: growth inhibition [1, 7]: 3%; growth inhibition [1, 8]: 0%; growth inhibition ([1]; at 50.0 µM): 7%; growth inhibition [2, 7]: -1%; growth inhibition [2, 8]: 2%; growth inhibition ([2]; at 50.0 µM): -1.65%; growth inhibition [3, 7]: -1%; growth inhibition [3, 8]: -3%; growth inhibition ([3]; at 50.0 µM): -1.85%; growth inhibition [4, 7]: 5%; growth inhibition [4, 8]: 1%; growth inhibition ([4]; at 50.0 µM): 10.3%; growth inhibition [5, 7]: 1%; growth inhibition [5, 8]: 0%; growth inhibition ([5]; at 50.0 µM): 8.3%; growth inhibition [6, 7]: -5%; growth inhibition [6, 8]: 1%; growth inhibition ([6]; at 50.0 µM): -5.6%

Question: For `Cc1nc(-c2ccccc2)nc2c1nc(C(C)C)n2Nc1ccccc1`, which growth inhibition [1, 7] is on record?
Answer: -2%

Question: And the growth inhibition [1, 8]?
Answer: 20%

Question: And the growth inhibition ([1]; at 50.0 µM)?
Answer: 94.1% (active)

Question: And the growth inhibition [2, 7]?
Answer: -3%

Question: And the growth inhibition [2, 8]?
Answer: 41%

Question: And the growth inhibition ([2]; at 50.0 µM)?
Answer: 57.6%

Question: What about the growth inhibition [3, 7] of the same compound?
Answer: 0%

Question: What about the growth inhibition [3, 8] of the same compound?
Answer: 25%

Question: What about the growth inhibition ([3]; at 50.0 µM) of the same compound?
Answer: 73.8% (active)

Question: And the growth inhibition [4, 7]?
Answer: -9%

Question: And the growth inhibition [4, 8]?
Answer: 33%

Question: What about the growth inhibition ([4]; at 50.0 µM) of the same compound?
Answer: 64.8%

Question: What about the growth inhibition [5, 7] of the same compound?
Answer: 3%

Question: And the growth inhibition [5, 8]?
Answer: 35%

Question: And the growth inhibition ([5]; at 50.0 µM)?
Answer: 80.8% (active)

Question: And the growth inhibition [6, 7]?
Answer: -4%

Question: And the growth inhibition [6, 8]?
Answer: 37%

Question: And the growth inhibition ([6]; at 50.0 µM)?
Answer: 78.5% (active)
